In PubChem BioAssay (NCI):
Where “and” joins values, the source holds several entries; their conditions need not be identical. Equal values may be shown once. This is part of a sample that, as a whole, favours compounds with a hit. Of some 83,000 tested, about 20% had one in any assay.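 Percent growth is the endpoint: 0 to 100 indicates growth inhibition (40 means 60% inhibition), 0 means no net growth, and negative values indicate cell death.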 Values without a mark were called inactive. Calls of active or inactive are those of the source. How the source made its calls: active means growth percent below 10; inactive means the rest.

Test system: MDA-MB-468 breast
Assay: NCI-60 one-dose screen, 48 h (100 = growth as untreated, 0 = no growth, -100 = all killed)
Settings: 10 µM unless noted

SMILES	growth
CCOc1ccc2[nH]c(=S)sc2c1	107%
CC1(C)C2CC1C1(/C=N/NC(N)=S)C(C2)C(C#N)(C#N)C1(C#N)C#N (configuration not stated)	76.6%
O=C(CNC(=O)c1cccc2ccccc12)Nc1ccccc1Cc1ccccc1	13.7% [5 µM]
COc1ccccc1C(=O)Nc1cccc(NC(=O)c2ccoc2C)c1	14%
OC(CCC(O)(c1ccccc1)c1ccccc1)(c1ccccc1)c1ccccc1	93.6%
Nc1c2ccccc2nc2ccccc12 (tested in a mixture with another compound)	-18.6% (active)
O=C(NCCN1CCCC1)c1ccc(-c2nc3ccc4[nH]ncc4c3c3c2CCCC3)cc1	-43.9% (active)
CC(C)=CCC[C@](C)(O)[C@H]1CC[C@]2(C)[C@@H]1CC[C@@H]1[C@@]3(C)CC[C@H](N)C(C)(C)[C@@H]3CC[C@]12C	62%
COc1cc(-c2nn(-c3ccc(Br)cc3)cc2C(=O)O)ccc1O	103%
C[C@H]1[C@H]2[C@H]3CC[C@@H]4[C@@]5(C)C/C(=C/c6cccnc6)C(=O)C(C)(C)[C@@H]5CC[C@@]4(C)[C@]3(C)CC[C@]23CO[C@]1(C)[C@@H](C(=O)/C=C\c1cccnc1)C3	-5.83% (active)
COc1ccccc1NC1=C(N2CCCCC2)C(=O)c2ccccc2C1=O	65.9%
CC(C)CCC[C@@H](C)[C@H]1CC[C@H]2[C@@H]3CC=C4N(c5ccccc5)C(=O)CC[C@]4(C)[C@H]3CC[C@]12C	96.4%
Cc1cc(C(=O)Nc2ccc3cc(CN4CCOCC4)ccc3n2)c(C)n1-c1ccccc1	26.7%
C[C@]12CC[C@@H]3c4ccc(O)c(N)c4CC[C@H]3[C@@H]1CC[C@@H]2O	59.8%
Clc1ccc(Nc2ncnc3c2sc2ncccc23)c(Cl)c1	22.2%
c1ccc(Cn2cc(-c3nc4ccccc4s3)c3cccnc32)cc1	99.4%
O=C(Nc1nc2ccc(S(=O)(=O)Nc3ccc(C4(C(F)(F)F)CC4)cc3)cc2[nH]1)c1cnccn1	-12% (active)
Oc1ccccc1-c1nnc(Cn2c(Cc3cccc4ccccc34)nc3ccccc32)o1	105%
Oc1c(CCl)cc(Cl)cc1Cc1cc(Cl)cc(Cc2cc(Cl)cc(CCl)c2O)c1O	18.8%
COc1cc(/C=C2\C(=O)N(CCCCn3c4ccccc4c(=O)c4ccccc43)c3ccccc32)cc(OC)c1O	46.2%
CCCCCCC(C(=O)OCC)(C(=O)OCC)C1CCCCCC1	112%

SMILES	growth
Cc1c2cc[nH]c(=O)c2c(C)c2c1[nH]c1cc(OCCN3CCN(C)CC3)ccc12	-12.4% (active)
N/C(=N\C(N)=N\c1nc2ccccc2s1)c1cccc(Cl)c1	110%
CSc1nc(N)c(CNC(C)c2ccccc2)c(=O)n1C (configuration not stated)	97.4%
CC1(C)CN(c2cnc(C(=O)Nc3cc(F)cc4cccnc34)cn2)CCN1	17.8%
COc1ccc(-c2cc(-c3c(C)oc4cc5occc5c(OC)c4c3=O)nc(N)c2C#N)cc1OC	76.2%
CCc1cnc(=S)n(-c2ccccc2)c1	117%
COc1cc(-c2nc(Nc3nc4ccccc4s3)[nH]c(=O)c2C#N)cc(OC)c1O	105%
Cc1noc(C)c1CSc1ccccc1C(=O)N1CCN(c2cccc(C(F)(F)F)c2)CC1	38.1%
COc1cc2c(cc1NC(=O)C(Cl)Cl)-c1ccc(NC(=O)C(Cl)Cl)cc1C2	-58.3% (active)
O=C(Nc1ccccc1-c1nc2ccccc2c(=O)[nH]1)c1cc2ccccc2[nH]1	86.9%
O=C(N/N=C/c1ccc(OC(F)F)c(OC2CCCC2)c1)c1cnn2c1NC(c1ccccc1)C2 (configuration not stated)	84%
COc1cccc(-c2nn(-c3ccccc3)cc2-c2ccnc(NCCCNC(=O)c3ccccc3)c2)c1	15.2%
COc1cc2ncnc(Nc3ccc(S(=O)(=O)Nc4cc(C)on4)cc3)c2cc1OCCCN1CCN(c2ccc([N+](=O)[O-])cc2)CC1	115%
CCOC(=O)c1cc(C(=O)c2cc(OC)c(OC)c(OC)c2)n2ncccc12	-11.5% (active)
C=C(C)[C@@H]1C[C@@H]2Cc3ccc(Cl)c(C)c3N1O2	96.3%
CN(CCC(=O)/C(=C\c1ccccc1)c1ccc(Cl)cc1)Cc1ccccc1	-35.2% (active)
CCCCCCN(C)Cc1ccc(OCCOc2ccc(CN(C)CCCCCC)cc2)cc1	-59.9% (active)
CC[C@H](Nc1nc(N)nc(C)c1C#N)c1nc2cccc(NCCCCCC(=O)NO)c2c(=O)n1-c1ccccc1	11.7%
N#Cc1c(NC(=O)c2ccccc2)sc2c1CCC(=O)C2	-9.47% (active)
O=C(Nc1nc(-c2ccccc2Cl)cs1)c1cc(-c2ccccc2)nc2ccc(Cl)cc12	90.9%
CCN(CC)CCCNc1nc(C)cc(Nc2ccc3nc(C)cc(N)c3c2)n1	117%

SMILES	growth
CC1C(C)N(C(=O)CCl)c2ccccc2N1C(=O)CCl (configuration not stated)	-69% (active)
CN1C2CCC1CN(c1cnc(C(=O)Nc3cc(F)cc4cccnc34)cn1)C2	13.1%
Cc1ccc(S(=O)(=O)Nn2c3c(cc(-c4nc5ccccc5s4)c2=O)CCCCCC3)cc1	110%
COc1cc(F)c(/C=C/c2cc(/C=C/c3cc(OC)c(OC)cc3F)on2)cc1OC	77.6%
COc1ccc(-c2c(C(=O)NS(C)(=O)=O)n(Cc3cccc(C(F)(F)F)c3)c3ccccc23)cc1	86.6%
CCCCCCCCCCC/C=C\C[C@H](O)C/C=C1/C(=O)C=C[C@@H]1C/C=C\CCCC(=O)OC	-46.3% (active)
Clc1ccc2c(NC3CCC(N4CCOCC4)CC3)ccnc2c1 (configuration not stated)	9.58% (active)
Nc1cc(-c2c[nH]c3ccc(Cl)cc23)nc2cc(-c3c[nH]c4ccc(Cl)cc34)nn12	68.2%
COCCOCCOCc1n(Cc2ccc3ccccc3c2)c2ccccc2[n+]1Cc1ccc2ccccc2c1	-20.6% (active)
O=Nc1ccc(O)cc1	78.3% and 93.9%
COc1ccc(C(c2cc(OC)c(OC)c(OC)c2)N2CCCC2)cc1 (configuration not stated)	54.8%
CC(Br)c1nc2ccccc2cc1C(N)=O (configuration not stated)	105%
CCN1CCN(C(=S)SCC(=O)Nc2nc3ccc(C)cc3s2)CC1	104%
COc1ccc(C(=O)/C=C/c2ccc(Cl)cc2)cc1S(N)(=O)=O	57.3%
Cc1cccc(-n2c(C)nc3ccc(N4CCCNC4=O)cc3c2=O)c1	99.4%
NC(=O)N1N=C(c2cc3ccccc3oc2=O)CC1c1cn(-c2ccccc2)nc1-c1ccc(Cl)cc1 (configuration not stated)	36.9%
C[C@]12C[C@H](O)[C@H]3[C@@H](CCC4=CC(=O)CC[C@@]43C)[C@@H]1CC[C@@H]2C(=O)CO	84.4%
O=C(CSc1nc(-c2ccccc2)[nH]c1S(=O)(=O)c1ccccc1)NC1CC1	4.04% (active)
Cc1cc(C)cc(NCCC#N)c1	107%
COc1cc(/C=C\C(=O)O)ccc1OCc1ccccc1	92.5%
Cc1ccc(-c2cc3nc(C(Cl)Cl)nc(-c4ccccc4C)n3n2)cc1	49.8%

SMILES	growth
O=C(CSc1nnc(-c2ccc(NC(=O)c3cccnc3)cc2)o1)N[C@@H](Cc1ccc(O)cc1)C(=O)O	110%
OC(c1ccccc1)C(NC(Cc1ccccc1)c1ccccc1)c1ccccc1 (configuration not stated)	89.3%
Clc1ccc2c(c1)C(N1CCNCC1)=Nc1ccccc1O2	-48.3% (active)
C=C[C@@H]1CCC/C=C/[C@@H]2C[C@H](O)C[C@H]2[C@H](O)/C=C/C(=O)O1	-46.6% (active)
CCn1cc(C2=C(c3cn(C)c4ncccc34)C(=O)NC2=O)c2cccnc21	37.2%
Cc1[c-]onc1C.Cc1[c-]onc1C.[Ag].[Ag].[NH-]S(=O)(=O)c1ccc(N=Nc2cc(N=Nc3ccc(S([NH-])(=O)=O)cc3)c3c(NC(=O)C(Cl)Cl)cccc3c2OC(=O)C(Cl)Cl)cc1	53.9%
COc1cccc(CNc2nnc(C)c(C)n2)c1O	91.7%
CC(C)=CCc1cc2c(cc1O)C1=C(C(=O)C3=C(C1=O)S(=O)(=O)CCN3)C(C=C(C)C)O2 (configuration not stated)	-33.5% (active)
COc1cnc2c(c1)C(=O)c1c-2n(CCCN2CCCC2)c(=O)c2cc(Cl)ccc12	50.4%
COC(=O)C(CC=O)C(=O)C(=O)Nc1cccc(C(F)(F)F)c1 (configuration not stated)	104%
CC(C)(C)c1ccc(C(O)CCCN2CCC(C(O)(c3ccccc3)c3ccccc3)CC2)cc1 (configuration not stated)	-97.1% (active)
O=C(Nc1ccc(Cl)cc1)Nc1ccc(Cl)c(C(F)(F)F)c1	10.3%
CC(C)(C)c1ccc(N2CSC(=S)N(c3ccc(C(C)(C)C)cc3)C2)cc1	111%
COc1ccc(-c2cc(=O)n(-c3nc4ccccc4[nH]3)[nH]2)cc1OC	83%
COc1ccc(C(c2ccc(OCCN(C)C)cc2)c2cc3ccccc3c3ccccc23)cc1 (configuration not stated)	2.65% (active)
C#C[C@]1(O)CC[C@H]2[C@@H]3CC=C4c5nc(Nc6ccccc6[N+](=O)[O-])sc5CC[C@]4(C)[C@H]3CC[C@@]21C	70.7%
O=c1ccc2c(ccc3ncccc32)o1	107%
NNC(=O)c1nc(N)n(-c2ccc(S(N)(=O)=O)cc2)n1	108%
COC(=O)c1ccc(C)cc1	105%
